Assay results reported in PubChem BioAssay (EPA / NIEHS).
The source made the active and inactive calls. Rule for the calls: active = hit-call score of the fitted dose curve at least 0.9, where 1 is the maximum; inactive = score below 0.9.

The molecules below were run on Cytochrome P450 (CYP24A1), CYP24A1 (gene 1591) (assay: LTEA_HepaRG_CYP24A1: Life Technologies and Expression Analysis (LTEA) Assay for Cytochrome P450 (CYP24A1) using HepaRG (AID 2283478)). Settings: mRNA level, 48 h; actives raise or lower the signal.
Method: LTEA_HepaRG is a cell based, multiplexed-readout assay that uses HepaRG, a human liver cell line, with measurements taken at 48 hours after chemical dosing on a 96-well plate.LTEA_HepaRG_CYP24A1 is one of 102 assay component(s) measured in the LTEA HepaRG cell culture assay. It is a marker of NR mediated metabolism.Data from the assay component LTEA_HepaRG_CYP24A1 was analyzed into 1 endpoint. This assay endpoint, LTEA_HepaRG_CYP24A1, was analyzed with bidirectional fitting relative to DMSO as the negative control and baseline of activity. Using a type of inducible reporter, measures of mRNA induction for gain or loss-of-signal activity can be used to understand regulation of transcription factor activity. To generalize the intended target to other relatable targets, this assay endpoint is annotated to the cyp intended target family, where the subfamily is xenobiotic metabolism.
A total of 1060 chemcials from the ToxCast library were tested in eight-point concentration-response experiments. Cell culture and cytotoxicity assays were conducted at Thermo Fisher Scientific's Custom Services facility (Madison, WI). A single lot of human HepaRG cells (Thermo Fisher Scientific, Frederick, MD) was used for the cell culture experiments. 96-well format collagen type I coated plates of human HepaRG cells were prepared using established methods. Briefly, cryopreserved HepaRG cells were thawed, plated at a density of approximately 100,000 cells/well in HepaRG Thaw, Plate, and General Purpose media (HPRG770, Thermo Fisher Scientific), and incubated for 48 hours. 0.5% DMSO was selected as vehicle control to balance the requisite need of DMSO in HepaRG cultures to maintain differentiation (for example, baseline metabolism, proportions of hepatocytes vs. cholangiocytes), while enabling further hepatic receptor pathway activation (for example, PXR and CAR) in response to chemical exposure. 48 hours after plating, the culture medium was replaced with HepaRG Serum-Free Incudtion Media. Cells were exposed to each test chemical in duplicate and maintained in CO2 incubators for another 48 hours. Chemical plates were thawed to room temperature and 200x concentrations of treatment groups were prepared. 8-point conentration-reponse curves were made with the highest exposure at 100 uM, followed by half-log dilutions, all in 0.5% DMSO. Each test plate contained variouse controls, induction positive controls (1mM phenobarbital), cytotoxicity positive controls ([…] aflatoxin B1), vehicle controls (0.5% DMSO), and total lysis controls (0.5% DMSO). Cell morphology images were taken using an Essen IncuCyte FLR automated microscope, with six 96-well plates imaged in about 24 minutes. Images were captured and exported and JPEG files. Spent culture media was transfered to black-well plates for the LDH assay, and remaining media was sorted at -80 C for later use. Cells were treated with RLT buffer and frozen until shipped for gene expression analysis. Total RNA was isolated from the cell suspension in 75 uL of Buffer RLT (Qiagen, Germantown, MD 20874) by Quintiles/Expression Analysis (Durham, NC) using a custom isolation procedure. Total RNA from each plate well was transferred to a preamplification plate. Fluidigm's 96.96 Dynamic ArrayTM (Fluidigm, Amsterdam, the Netherlands) technology was used for gene expression analyses by quantitative reverse transcription polymerase chain reaction (qRT-PCR, performed by Quintiles/Expression Analysis, Durham, NC)89. Standard TaqManTM Assays (Applied Biosystems/ThermoFisher Scientific, Foster City, CA) were used to assess the expression of 93 genes selected based on their selectivity and sensitivity to important hepatic receptors known to be modulated by environmental chemicals; importance in human hepatocyte functionality; and hepatotoxicity. […]

Structure (SMILES)	outcome	AC50
COC(=O)NS(=O)(=O)c1ccc(N)cc1	inactive	–
COP(=S)(OC)SCn1nnc2ccccc2c1=O	inactive	–
CCNP(=S)(OC)O/C(C)=C/C(=O)OC(C)C (stereo not given)	inactive	–
CC1(C)CON(Cc2ccccc2Cl)C1=O	inactive	–
CCNC(=O)NC(=O)C(C#N)=NOC	inactive	–
CN=C=S	inactive	–
CCN(CC)C(=O)C(C)Oc1cccc2ccccc12 (stereo not given)	inactive	–
CC1(C)C(C=C(Cl)Cl)C1C(=O)OC(C#N)c1cccc(Oc2ccccc2)c1 (stereo not given)	inactive	–
CC(C)N1C(=O)N(c2ccccc2)CSC1=NC(C)(C)C	inactive	–
CCSC(=O)N1CCCCCC1	inactive	–
COC(=O)NC(=S)Nc1ccccc1NC(=S)NC(=O)OC	inactive	–
CC(C)NC(=O)N1CC(=O)N(c2cc(Cl)cc(Cl)c2)C1=O	inactive	–
Clc1cccc(C(Cl)(Cl)Cl)n1	inactive	–
O=C1C2CC=CCC2C(=O)N1SC(Cl)(Cl)Cl (stereo not given)	inactive	–
CC(C)=CC1C(C(=O)OCc2coc(Cc3ccccc3)c2)C1(C)C (stereo not given)	inactive	–
CSC(=O)c1c(C(F)F)nc(C(F)(F)F)c(C(=O)SC)c1CC(C)C	inactive	–
CC(C)Nc1nc(Cl)nc(NC(C)C)n1	inactive	–
CS(=O)(=O)c1ccc(C(=O)C2C(=O)CCCC2=O)c([N+](=O)[O-])c1	inactive	–
O=c1n(Cl)c(=O)n(Cl)c(=O)n1Cl	inactive	–
N#CN=C1SCCN1Cc1ccc(Cl)nc1	inactive	–

Structure (SMILES)	outcome	AC50
COCc1cnc(C2=NC(C)(C(C)C)C(=O)N2)c(C(=O)O)c1 (stereo not given)	inactive	–
CCCN(CC)CC1COC2(CCC(C(C)(C)C)CC2)O1 (stereo not given)	inactive	–
CC(C)Oc1cccc(NC(=O)c2ccccc2C(F)(F)F)c1	inactive	–
O=P(O)(O)CCCl	inactive	–
Nc1c(Cl)c(Cl)nc(C(=O)O)c1Cl	inactive	–
O=C(Nc1ccccc1-c1ccc(Cl)cc1)c1cccnc1Cl	inactive	–
C=C(C)CN(CC)c1c([N+](=O)[O-])cc(C(F)(F)F)cc1[N+](=O)[O-]	inactive	–
CO/N=C(/C1=NOCCO1)c1ccccc1Oc1ncnc(Oc2ccccc2Cl)c1F	inactive	–
O=C(O)c1c(Cl)ccc2cc(Cl)cnc12	inactive	–
Cn1c(-c2ccccc2)cc(-c2ccccc2)[n+]1C	inactive	–
CCC(C)n1c(=O)[nH]c(C)c(Br)c1=O (stereo not given)	inactive	–
N#Cc1c[nH]cc1-c1cccc2c1OC(F)(F)O2	inactive	–
Cc1nc(N(C)C)nc(OC(=O)N(C)C)c1C	–	92.4 µM (active)
CN/C(=N\[N+](=O)[O-])NCc1cnc(Cl)s1	inactive	–
Cc1cc(C)nc(Nc2ccccc2)n1	inactive	–
CC1(C)C(C(=O)OC(C#N)c2cccc(Oc3ccccc3)c2)C1(C)C (stereo not given)	inactive	–
COC(=O)c1c(C(F)F)nc(C(F)(F)F)c(C2=NCCS2)c1CC(C)C	inactive	–
CNC(=O)Oc1cccc2ccccc12	–	0.0808 µM (active)
CCOc1cc(C(C)(C)C)ccc1C1COC(c2c(F)cccc2F)=N1 (stereo not given)	inactive	–
CCN(CC)c1nc(C)cc(OP(=S)(OC)OC)n1	inactive	–
